Inhibition data for 40 molecules are collected here from PubChem BioAssay.

A number with no mark means an inactive call. Active and inactive are the calls of the source. Cut-off read from the data, not from the text of the source: active = inhibition above about 33%; inactive = the rest.

A short description of the assay: VP16 transactivation reporter inhibitors, counter-screen for LRH-1 inverse agonist project, cell-based, luminescence, high throughput (AID 651615). Conditions: Gal4-VP16 luciferase reporter cells, at 3.6 µM, stronger effect = higher value.
Turning to `CCc1ccccc1NC(=O)CSc1nnc([C@@H](NC(=O)OC(C)(C)C)C(C)C)o1`, the inhibition – broadly, the drop in the measured response relative to a control, in per cent – is 0.4%.

As to `COc1ccc(C2(C)NC(=O)N(CC(=O)NCCC3=CCCCC3)C2=O)cc1OC` (stereo not given), the inhibition is 0.38%.

As to `CCOc1ccc(NC(=O)CN2CCN(CC(=O)Nc3ccc(OC)cc3)CC2)cc1`, the inhibition was 8.13%.

Regarding `COc1cccc(C2c3cc4c(cc3OC(N3CCCC3)C2C)OCO4)c1O` (stereo not given), the inhibition was 21.9%.

As to `CC1Cc2ccccc2N1C1=CC(=O)CC(C)(C)C1` (stereo not given), the inhibition is -3.44%.

Turning to `CCCc1cc(NCC2CCCO2)n2c(nc3ccccc32)c1C#N` (stereo not given), the inhibition was 1.26%.

As for `COc1cccc2c1C(=O)c1c(O)c3c(c(O)c1C2=O)C[C@@](O)(C(C)=O)C[C@@H]3O[C@H]1C[C@H](N)[C@H](O)[C@H](C)O1`, the inhibition is 94% (active).

Regarding `CCCCCc1ccc(OCCCC[n+]2ccc(C)cc2)c(CCCCC)c1`, the inhibition was 45.6% (active).

`COc1ccc(/C=N/OCC(=O)NC(c2ccccc2)c2ccccc2)cc1OC`: the inhibition was 54.7% (active).

For `COc1cc(NC(=O)c2ccc([N+](=O)[O-])o2)ccc1NC(=O)c1ccco1`, the inhibition was -17.9%.

Turning to `CC(C)NC(=O)N1Cc2cc(C(=O)NC3CCCCC3)nc(-c3cccc(-c4cccnc4)c3)c2[C@@H]1CCO`, the inhibition is -0.48%.

On to `CCN(Cc1ccccc1)c1ccc(/C=N/N2CCOCC2)cc1`, for which the inhibition is -9.02%.

For `CC(C)n1c(SCC(=O)Nc2ccc(N3CCOCC3)cc2)nnc1-c1ccco1`, the inhibition is -2.66%.

In the case of `C/C(=N\NC(N)=S)c1ccc(Cl)s1`, the inhibition was 21.2%.

Regarding `CCNc1cc(N2CCCC2)ccc1[N+](=O)[O-]`, the inhibition is -8.79%.

On to `COc1cc(-c2cnc3c(NC=O)cc(-c4cccc(NC(C)=O)c4)cn23)cc(OC)c1OC`, for which the inhibition is -23.8%.

`Cc1ccc2cccc(OCC(=O)NCCC3=CCCCC3)c2n1`: the inhibition was -3.55%.

As for `Nc1nc2ccc(Cl)cc2cc1C(=O)NCc1ccc(Oc2ccccc2)cc1`, the inhibition was 45.7% (active).

For `Clc1ccccc1-c1nc(N/N=C/c2cccnc2)c2ccccc2n1`, the inhibition is -7.84%.

In the case of `COc1ccc2nc(N3CCN(C(=O)c4ccc([N+](=O)[O-])o4)CC3)sc2c1`, the inhibition is -44.3%.

As for `CCOc1cc(/C=N/Nc2nnc(C)n2N)ccc1O`, the inhibition was 2.17%.

For `COc1ccc(C2=Nn3c(nnc3-c3ccccc3F)SC2)cc1OC1CCOC1` (stereo not given), the inhibition is -40.3%.

Consider `O=C(COC(=O)c1ccccc1O)Nc1ccc(N2CCOCC2)cc1`, for which the inhibition is -1.07%.

For `O=C(Nc1ccc(N2CCN(C(=O)c3ccccc3)CC2)cc1)c1ccc([N+](=O)[O-])o1`, the inhibition was -9.49%.

On to `CNC(=O)c1cccc(NC(=O)c2cc(-c3ccccc3)nc3c2cnn3C(C)C)c1`, for which the inhibition is -19.8%.

With `CCCc1cc(=O)oc2cc(C)cc(OCC(=O)Nc3ccccn3)c12`, the inhibition was 3.1%.

Turning to `Nc1nc2ccccc2cc1C(=O)NCc1ccc(-c2ccccc2)cc1`, the inhibition is 55.9% (active).

With `CC1CC(=Cc2ccc(N)cc2)C(=O)O1` (stereo not given), the inhibition was -23.5%.

For the molecule `COc1ccc(NC(=O)CS(=O)(=O)c2ccc(C)cc2)c(OC)c1`, the inhibition was -1.68%.

On to `CCCc1cc(=O)oc2cc(OCC(=O)NCCc3c[nH]c4ccc(OC)cc34)ccc12`, for which the inhibition was -23.9%.

As to `CN1CCN(c2ccccc2NC(=O)c2ccc(-c3cccc([N+](=O)[O-])c3)o2)CC1`, the inhibition was 2.32%.

Regarding `COc1ccc(CNC(=O)c2sc(=O)n(Cc3ccc(-c4ccccc4)cc3)c2C)cc1OC`, the inhibition is 31.6% (active).

For `Cc1ccc(Cl)cc1N1CCN(C(=O)C(C)n2ncn3cccc3c2=O)CC1` (stereo not given), the inhibition is 2.84%.

With `Cc1sc2ncnc(NCCc3ccc(S(N)(=O)=O)cc3)c2c1C`, the inhibition is 50% (active).

Turning to `COc1ccc(N2CCN(C(=O)CSc3nc4ccccc4c(=O)[nH]3)CC2)cc1`, the inhibition was -12.9%.

In the case of `COc1cc(NC(=O)Cn2ccsc2=N)c(C)cc1[N+](=O)[O-]`, the inhibition is -0.82%.

Consider `Cc1cccc(C(=O)N[C@H](C(=O)Nc2ncc(C)s2)C(C)C)c1`, for which the inhibition was 8.22%.

Consider `OC[C@@H]1CN(Cc2ccc(-c3ccccc3)cc2)C[C@H](n2cnc3c(NC4CCC4)ncnc32)O1`, for which the inhibition was 56% (active).

For `Cc1cc(C)c2c(NC(=O)CCl)nn(C)c2n1`, the inhibition was -39.7%.

With `OCC1OC(n2cnc3c(/C=C(\O)c4ccccc4)ncnc32)C(O)C1O` (stereo not given), the inhibition is -27.3%.
